Most compounds without a hit are left out; they make up all but 2.5% or so of the library.
TWEAK Fn14 block = TWEAK-Fn14 signaling inhibition. inhibition, % at 10 µM. AID 1159606. TWEAK-stimulated Fn14 reporter cells, luciferase luminescence, 8 h. 360,000 compounds, 2% hits; in the data active means inhibition above about 50%
LGR2 antag = inhibitors of bursicon-induced Drosophila LGR2 receptor cAMP signaling; HEK293 LGR2, CRE-luciferase, bursicon-stimulated, 4 h; inhibition, % at 9.99 µM; 380,000 compounds, 0.35% hits; AID 720647;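 active means drop in luminescence signal, shown as inhibition above about 50% in the replicate tests, limit read from the data, passing the limit was not always enough; inconclusive means probably only some replicates passing the limit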;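 further: agonist challenge used bursicon conditioned medium at about half maximal strength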
TROY NFkB inh = blocks TROY-dependent signaling in reporter cells. Q293 LMP1-TROYcd NF-kB luciferase reporter, 4 h. inhibition, % at 10 µM. 360,000 compounds, 0.98% hits. AID 1347056;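 active means compounds whose plate-normalised and pattern-corrected inhibition of the luciferase reporter signal at the single screening dose is 50% or more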
EBV LMP1 NFkB = inhibitors of Epstein-Barr LMP1-induced NF-kappaB reporter; LMP1-induced NF-kappaB luciferase reporter cells, luminescence; inhibition, % at 12.5 µM; 350,000 compounds, 0.69% hits; AID 504558; in the data active means inhibition above about 41%; inconclusive means no clear call, values can overlap the other calls;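 further: 0% = neutral control wells and 100% = reference inhibitor control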
EWS-Fli inh = inhibitors of EWS/Fli oncoprotein transcriptional activity. A673 NR0B1-luciferase reporter, viability-normalised. inhibition, % at 12.6 µM. 350,000 compounds, 0.67% hits. AID 651661;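 active means mean inhibition of at least 50% after viability correction, with every replicate also passing that limit; inconclusive means mean reaches 50% but only one of two replicates passes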;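 further: firefly luciferase signal divided by Alamar Blue viability fluorescence both relative to DMSO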
An asterisk follows results filed as active; ? = inconclusive; . = not tested or not shown.

SMILES	TWEAK Fn14 block	LGR2 antag	TROY NFkB inh	EBV LMP1 NFkB	EWS-Fli inh
CC=Cc1ccc2n(c1=O)C[C@@H]1[C@@H](CO)[C@H](C(=O)N[C@H](C)c3ccccc3)[C@H]2N1Cc1ccccc1 (mixture of isomers)	.	-1	.	.	-1
O=C(O)c1ccc(N/N=C/c2ccnc3ccccc23)cc1	44	-21	-11	-4	-135
C[C@@H]1CN([C@H](C)CO)C(=O)c2cc(NC(=O)Nc3ccc(C(F)(F)F)cc3)ccc2O[C@H]1CN(C)S(=O)(=O)c1ccccc1	55*	1	29	5	5
O=C(NCC(c1cccs1)N1CCOCC1)c1cc(F)cc(F)c1 (stereo not given)	-5	1	13	12	53*
COC(=O)c1ccc2nc(NC(=O)CSCC(=O)OCC(=O)c3ccccc3)sc2c1	42	-9	49	-20	-18
COc1ccc2ccccc2c1/C=N\NC(=O)c1cccnc1	-5	-8	-11	.	1
CC(C)c1ccc(NC(=S)Nc2cccc3ccccc23)cc1	53*	16	70*	-3	9
O=C(O)c1ccc(N/N=C/c2ccc(F)c(F)c2)cc1	67*	.	14	-2	16
COc1cc(CNc2ccc(N3CCCC3)cc2)cc(Cl)c1OC	32	.	20	-10	0
CC(=O)OCC(=O)[C@@]1(O)CCC2C3CCC4=CC(=O)CCC4(C)C3C(=O)CC21C (stereo not given in full)	-4	9	26	-3	10
COC(=O)c1ccccc1NC(=O)CC(=O)Nc1ccccc1C(=O)OC	3	0	-3	50*	3
COc1ccc(CC(=O)Nc2cccc(-c3nnc(-c4ccco4)o3)c2)cc1	33	.	-31	12	.
CCOC(=O)C(=CNc1ccc(-c2ccco2)c(Cl)c1)C(=O)OCC	3	.	10	47*	6
CCN(CC)CCCNC(=O)CCC(=O)NNc1nc2ccccc2c2nc(C)nn12	13	-1	-26	3	2
Cc1cccc(C(=O)Oc2ccc(/C=N/NC(=O)c3ccc(O)cc3)cc2)c1	5	14	52*	2	.
CNS(=O)(=O)c1cccc(C(=O)OCC(=O)NC(C)CCc2ccccc2)c1 (stereo not given)	-2	2	-18	42*	14
O=C(NCc1cccnc1)/C(=C/c1ccc(-c2cccc(Cl)c2)o1)S(=O)(=O)c1ccccc1	58*	28	-9	-12	.
CCNc1ccc(C(=O)N/N=C/c2c(C)nn(-c3ccccc3)c2N2CCCC2)cc1[N+](=O)[O-]	31	7	8	21	6
O=C1CC(N(CCc2ccccc2)C(=S)Nc2ccccc2)C(=O)N1c1ccc(Br)cc1 (stereo not given)	79*	30	47	5	-5
CCOc1cc([N+](=O)[O-])cc2c1C(=O)Nc1ccccc1O2	-12	-24	-2	69*	.
O=[N+]([O-])c1ccc(NC(=S)NCCc2ccc(Cl)cc2)cc1	60*	.	57*	1	.
CN(C)C=NC(=O)c1[nH]c2ccc(Cl)cc2c1-c1ccccc1	69*	-3	43	-4	3
NC(=O)c1cc([N+](=O)[O-])ccc1NCc1ccc(F)cc1	-2	-24	-55	17	-59
Cc1ccnc(N/C=C(/NC(=O)c2ccccc2)C(=O)N/N=C\c2ccc(F)cc2)n1	101*	.	80*	58*	.
CC(C)(C)C(=O)/C(=C/c1ccncc1)n1cncn1	83*	79*	51*	38	41
SMILES	TWEAK Fn14 block	LGR2 antag	TROY NFkB inh	EBV LMP1 NFkB	EWS-Fli inh
C[C@@H]1CN([C@@H](C)CO)C(=O)c2cc(-c3cccc(F)c3)cnc2O[C@@H]1CN(C)C(=O)c1cnccn1	.	-4	.	.	0
CCc1c(C)[nH]n(-c2nc(-c3ccccc3)cs2)c1=O	5	-18	-12	9	-17
Oc1ccc(/C=C/c2ccc3ccccc3n2)cc1	92*	96*	74*	48*	79*
CCCN1C[C@@H](C)[C@H](OC)CN(C)C(=O)c2cc(NC(=O)COC)ccc2OC[C@@H]1C	.	-7	.	.	1
O=C(Nc1cc(Sc2nc3ccccc3s2)cc([N+](=O)[O-])c1)c1ccccc1	63*	12	30	-4	.
C=CCC[C@H](Cc1ccc(F)cc1)C(=O)OC[C@@H](Cc1c[nH]c2ccccc12)NC(=O)[C@H](CC=C)CC(=O)NCCO	21	6	21	-2	-2
COc1ccc(CC(=O)Nc2nc(-c3ccccc3)c(C(C)=O)s2)cc1OC	57*	10	21	5	24
C=C(C)C(=O)Oc1ccc(N=Nc2ccc(C)cc2)ccc1=O	59*	-28	-35	.	1
Cc1cc(C)nc(Sc2ccc([N+](=O)[O-])cc2[N+](=O)[O-])n1	58*	20	21	-36	.
c1cc(-c2cc3cc(N4CCOCC4)ccc3o2)cs1	65*	-13	38	3	49
Cc1ccc(/C=C/C(=O)Nc2ccc([N+](=O)[O-])cc2)o1	3	-29	10	-19	-21
O=c1c2ccccc2cnn1-c1nc2ccccc2[nH]1	97*	100*	89*	85*	91*
COc1ccccc1NC(=O)c1c(Nc2ccccc2C)sc(C(=O)Nc2cccc(Cl)c2)c1N	86*	12	22	43*	26
COc1ccc2c3c([nH]c2c1)[C@@H](CO)N(C(=O)NC(C)C)CC31CCN(Cc2ccc(F)cc2)CC1	.	2	.	.	29
O=C(c1noc2c1CCCCC2)N1CCOCC1	-14	2	-2	-12	7
CCCNC(=O)[C@@H]1[C@@H](CO)[C@@H]2Cn3c(cccc3=O)[C@H]1N2S(=O)(=O)c1ccccc1F	.	-11	.	.	3
COC(=O)C[C@H]1CC[C@@H]2[C@@H](COc3ccc(NC(=O)c4cccc(Cl)c4)cc3C(=O)N2C)O1	.	-19	.	.	-29
O=C(Nc1ccccn1)c1cc2ccccc2o1	96*	.	70*	46*	.
COC(=O)c1cc(=O)n(-c2ccc(F)cc2)c(=Nc2ccc(F)cc2)s1	50*	?	29	4	15
O=C1C(=Cc2cccc(Cl)c2)CCc2ccccc21	22	-29	-19	.	-65
COc1ccc2c3c([nH]c2c1)[C@H](CO)N(C(=O)NC(C)C)CC31CCN(C(=O)NC(C)C)CC1	.	13	.	.	-18
Nc1c(S(=O)(=O)c2cccs2)c2nc3ccccc3nc2n1Cc1ccc2c(c1)OCO2	42	.	15	-23	.
CC(=C\c1ccccc1)/C=C1/SC(=S)N(CCC(=O)O)C1=O	55*	-11	9	0	23
C[C@@H](NC(=O)C[C@@H]1C[C@H]2c3cc(NC(=O)C4CCOCC4)ccc3O[C@H]2[C@H](CO)O1)c1ccccc1	.	-6	.	.	1
O=C1CN(S(=O)(=O)c2ccccc2)C[C@@H]2[C@H](c3ccc(C4=CCCC4)cc3)[C@@H](CO)N12	.	-5	.	.	-7
CC(C)c1nc(NCCO)c(C#N)c2c1CCCC2	61*	.	51*	31	-3
COc1cc(NC(=O)CNc2cccc(S(=O)(=O)N3CCOCC3)c2)cc(OC)c1	8	-11	78*	3	5
O=C(O)c1cccc(-c2noc(-c3cccc(Cl)c3)n2)c1	29	84*	-39	80*	45

Assay outcomes (PubChem)
